Measurements published in PubChem BioAssay (NCATS).
Results filed as inconclusive are left out. The source made the active and inactive calls. The call rests on the fitted dose curve; in most records, active means well fitted inhibition curve with a large enough effect; inconclusive means small, poorly fitted or top-dose-only effect; inactive means flat fitted curve, though single readings scatter.

molecular target: Lysine-specific demethylase 5B (Homo sapiens) (UniProt Q9UGL1); assay: Optimization screen for KDM5B Histone Demethylases FDH coupled qHTS against the LOPAC library (AID 1347166); conditions: KDM5B demethylation, FDH-coupled NADH fluorescence (FDH is formaldehyde dehydrogenase); series mostly up to 57.5 µM
How it was run: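 KDM5BDeltaAP (200nM final) in 50mM HEPES pH 7.5, 0.01% Tween-20 was preincubated with compound for 10 min at room temperature. A substrate mix of 12.5uM H3K4Me3, 25uM a-ketoglutarate, ascorbate, Fe2+, NAD+ and formaldehyde dehydrogenase was then added. NADH fluorescence (340/450 nm) was read initially and after 30 min.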

Chain of Lysine-specific demethylase 5B (Homo sapiens) (Q9UGL1 whole entry, looked up): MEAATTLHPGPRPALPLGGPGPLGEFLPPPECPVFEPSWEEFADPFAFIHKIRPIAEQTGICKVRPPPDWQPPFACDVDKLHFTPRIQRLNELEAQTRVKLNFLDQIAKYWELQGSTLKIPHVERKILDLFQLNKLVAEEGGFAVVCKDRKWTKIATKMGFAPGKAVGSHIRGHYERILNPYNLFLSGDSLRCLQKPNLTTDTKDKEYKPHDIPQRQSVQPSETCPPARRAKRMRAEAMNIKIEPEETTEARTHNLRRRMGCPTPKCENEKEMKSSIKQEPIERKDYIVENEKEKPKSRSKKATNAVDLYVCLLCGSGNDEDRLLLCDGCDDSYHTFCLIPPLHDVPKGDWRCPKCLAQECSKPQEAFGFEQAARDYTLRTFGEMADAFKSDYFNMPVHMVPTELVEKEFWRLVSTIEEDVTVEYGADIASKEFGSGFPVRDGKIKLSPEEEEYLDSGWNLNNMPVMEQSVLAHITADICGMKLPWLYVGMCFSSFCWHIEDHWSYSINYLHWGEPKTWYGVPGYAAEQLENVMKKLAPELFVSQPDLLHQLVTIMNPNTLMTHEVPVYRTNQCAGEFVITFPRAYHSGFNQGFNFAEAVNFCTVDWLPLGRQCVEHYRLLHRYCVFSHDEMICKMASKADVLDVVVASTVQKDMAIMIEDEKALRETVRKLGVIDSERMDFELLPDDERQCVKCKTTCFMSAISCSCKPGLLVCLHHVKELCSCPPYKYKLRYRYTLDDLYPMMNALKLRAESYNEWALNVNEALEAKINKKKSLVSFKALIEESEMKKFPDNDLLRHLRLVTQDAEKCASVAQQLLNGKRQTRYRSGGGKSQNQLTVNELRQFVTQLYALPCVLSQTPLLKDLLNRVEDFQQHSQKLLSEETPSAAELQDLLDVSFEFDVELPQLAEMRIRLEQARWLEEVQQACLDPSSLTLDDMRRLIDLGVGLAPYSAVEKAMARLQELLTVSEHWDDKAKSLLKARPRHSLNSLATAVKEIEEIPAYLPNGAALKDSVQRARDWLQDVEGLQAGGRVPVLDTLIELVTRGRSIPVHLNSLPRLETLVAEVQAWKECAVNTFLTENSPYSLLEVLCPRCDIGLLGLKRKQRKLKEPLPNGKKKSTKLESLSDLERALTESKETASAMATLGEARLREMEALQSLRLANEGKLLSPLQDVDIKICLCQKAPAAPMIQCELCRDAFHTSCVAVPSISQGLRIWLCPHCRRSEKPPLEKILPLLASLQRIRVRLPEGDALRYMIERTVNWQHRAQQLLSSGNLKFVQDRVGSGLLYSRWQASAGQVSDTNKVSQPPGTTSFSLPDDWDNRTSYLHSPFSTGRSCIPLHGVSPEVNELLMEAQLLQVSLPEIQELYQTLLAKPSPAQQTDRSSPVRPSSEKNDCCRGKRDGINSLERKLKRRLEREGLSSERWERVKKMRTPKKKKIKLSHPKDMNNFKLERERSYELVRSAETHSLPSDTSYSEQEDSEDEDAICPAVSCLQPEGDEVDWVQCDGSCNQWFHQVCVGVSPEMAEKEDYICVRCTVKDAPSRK

Row | SMILES | outcome
1 | S=C(S)OC1CC2CC1C1CCCC21 (stereo unspecified) | inactive
2 | CC(C)(C=O)Cc1cc(C(C)(C)C)c(O)c(C(C)(C)C)c1 | inactive
3 | CCCCCCCCCCCCCCCC(=O)NCC(COP(=O)([O-])OCC[N+](C)(C)C)OCC (stereo unspecified) | inactive
4 | O=C(O)c1cc([N+](=O)[O-])ccc1NCCCc1ccccc1 | inactive
5 | Nc1nc(Cl)nc2c1ncn2[C@@H]1O[C@H](COP(=O)(O)OP(=O)(O)OP(=O)(O)O)[C@@H](O)[C@H]1O | inactive
6 | Nc1nc(Nc2ccccc2)nc2c1ncn2[C@@H]1O[C@H](CO)[C@@H](O)[C@H]1O | inactive
7 | CN1[C@@H](CC(=O)c2ccccc2)CCC[C@H]1C[C@H](O)c1ccccc1 | inactive
8 | CC(N)C(=O)OC(C)(C)Cc1ccc(Cl)cc1 (stereo unspecified) | inactive
9 | CN1C2CC(OC(=O)[C@H](CO)c3ccccc3)CC1C1OC12 (stereo partly specified) | inactive
10 | C=CC(C)=C[C@@]1(C)SC(=O)C(C)=C1O | inactive
11 | CCCCCCCCCCCCCCCC(=O)OC(CC(=O)O)C[N+](C)(C)C (stereo unspecified) | inactive
12 | COc1ccc2c(c1)CCC1C2CC[C@@]2(C)C1CC[C@@H]2NCCCCCCN1C(=O)CCC1=O (stereo partly specified) | inactive
13 | CC(C)Cc1ccc([C@H](C)C(=O)O)cc1 | inactive
14 | COc1cccc(OC)c1OCCNCC1COc2ccccc2O1 (stereo unspecified) | inactive
15 | NCC1OC(O[C@H]2[C@H](O)[C@@H](OC3C(O)C(N)CC(N)C3OC3OC(CO)C(O)C(O)C3N)O[C@@H]2CO)C(N)C(O)C1O (stereo partly specified) | inactive
16 | CC(=O)SCC[N+](C)(C)C | inactive
17 | O=C(O)CC1CCCc2ccccc2C1O (stereo unspecified) | inactive
18 | CN1CCC[C@H]1c1cccnc1 | inactive

Row | SMILES | outcome
19 | N=c1ccn2c(n1)O[C@H]1[C@H](O)[C@@H](CO)O[C@H]12 | inactive
20 | CCCCC#Cc1nc(NC)c2ncn([C@@H]3O[C@H](CO)[C@@H](O)[C@H]3O)c2n1 | inactive
21 | Nc1nc(SCc2ccc([N+](=O)[O-])cc2)c2ncn([C@@H]3O[C@H](CO)[C@@H](O)[C@H]3O)c2n1 | inactive
22 | CN(C)CCCO[C@@H]1[C@H]2OC(C)(C)O[C@H]2O[C@@H]1[C@H](O)CO | inactive
23 | Clc1ccc(N2CCN(Cc3c[nH]c4ncccc34)CC2)cc1 | inactive
24 | O=C(O)[C@@H]1C[C@@H](C(=O)O)N1 | inactive
25 | OC[C@H]1O[C@@H](n2cnc3c(NC4CCCC4)ncnc32)[C@H](O)[C@@H]1O | inactive
26 | NC(=S)c1ccc[n+]([C@@H]2O[C@@H](COP(=O)([O-])OP(=O)(O)OC[C@H]3O[C@@H](n4cnc5c(N)ncnc54)[C@H](OP(=O)(O)O)[C@@H]3O)C(O)C2O)c1 (stereo partly specified) | inactive
27 | O=C(Nc1ccccc1)c1cc([N+](=O)[O-])ccc1Cl | inactive
28 | CSc1nc(N)c2ncn([C@@H]3O[C@H](COP(=O)(O)OP(=O)(O)OP(=O)(O)O)[C@@H](O)[C@H]3O)c2n1 | inactive
29 | C#CCN1C(C)=C(C(=O)OC)C(c2cccc([N+](=O)[O-])c2)C(C(=O)OCC)=C1C (stereo unspecified) | inactive
30 | NC(N)=NC(=O)c1nc(Cl)c(N2CCCCCC2)nc1N | inactive
31 | CCCN(CC1CC1)c1nc(C)nc(Nc2c(Cl)cc(Cl)cc2Cl)c1Cl | inactive
32 | CCCCCCCCCCCCCCCCCCNC(=O)OCC(COP(=O)([O-])OCC[n+]1ccsc1)OC (stereo unspecified) | inactive
33 | O=C1O/C(=C/Br)CCC1c1cccc2ccccc12 (stereo unspecified) | inactive
34 | OCC1O[C@H](O)C(Cl)C(O)C1O (stereo partly specified) | inactive
35 | Nc1nc(Cl)nc2c1ncn2[C@@H]1O[C@H](CO)[C@@H](O)[C@H]1O | inactive
36 | CN1C2CCC1CC(OC(=O)C(O)c1ccccc1)C2 (stereo unspecified) | inactive
